Test results as given in PubChem BioAssay (NCATS).
Results filed as inconclusive are left out. Entries that show only a call come without a potency. Calls of active or inactive are those of the source. Calls follow the shape of the dose curve; as a rule, active = well fitted curve in the direction sought with a large enough effect; inconclusive = small, poorly fitted or top-dose-only effect, or another doubt; inactive = no such curve, though single readings can be large; an effect the other way counts as inactive or inconclusive.

molecular target: Aldehyde dehydrogenase, mitochondrial (Homo sapiens) (UniProt P05091); assay: qHTS for Inhibitors of the Aldehyde Dehydrogenase Family (ALDH2) Primary screen (AID 2061308); details: ALDH2 enzyme inhibition qHTS, 1536-well; series mostly up to 56 µM; also: nearly all actives have a fitted effect of over 55% in size; also: potency is read from the fitted curve at half-maximal effect

SMILES	Potency	activity change, negative = inhibition
Cc1cc(N2C(=O)c3ccccc3C2=O)no1	inactive	–
NC(=O)C1CCN(c2nc(-c3cccc(Br)c3)cs2)CC1	inactive	–
COc1ccc(C2c3c(ncn(CCN4CCOCC4)c3=N)Oc3ccc4ccccc4c32)cc1 (stereo not given)	inactive	–
Cc1ccnc(NC(=S)N2CC3CN(c4cccc(C(F)(F)F)c4)CC3C2)c1 (stereo not given)	inactive	–
O=S(=O)(c1ccc2c(c1)OCCO2)N1CCN(S(=O)(=O)c2ccccc2Cl)CC1	inactive	–
O=C(CNC(=O)c1ccccc1)OC(C(=O)Nc1ccc2c(c1)OCO2)c1ccccc1 (stereo not given)	inactive	–
Cc1ccc(OCCn2c(CCNC(=O)c3ccc[nH]3)nc3ccccc32)cc1	inactive	–
CCc1ccc(NC(=O)C(=O)NNC(=O)Cc2ccc(Cl)c(Cl)c2)cc1	inactive	–
Cn1c2cc(CO)sc2c2cnn(Cc3ccccc3F)c(=O)c21	inactive	–
O=C(Nc1ccc2ccccc2c1)Nc1nnc(-c2ccccc2)s1	inactive	–
COc1ccc(-c2nnc3n2N=C(c2c(OC)cccc2OC)CS3)cc1OC	inactive	–
NC(=O)C1CCN(c2nc(-c3ccc4c(c3)OCCCO4)cs2)CC1	inactive	–
Cc1ccc(OCCn2c(CCNC(=O)C3CCN(C(=O)OC(C)(C)C)CC3)nc3ccccc32)cc1	inactive	–
COc1ccc(C(=O)Nc2nc(-c3ccccc3)cs2)cc1NS(=O)(=O)c1ccc(C)cc1	inactive	–
c1nc(NCCc2cnc[nH]2)c2cc(-c3ccc4c(c3)OCO4)ccc2n1	inactive	–
CC(C)CC(=O)c1c(O)cc2c(c1O)C(CC(C)C)C1=C(O2)C(C)(C)C(=O)C(C)(C)C1=O (stereo not given)	inactive	–
Cc1cccc(C(=O)N2CCc3cc(-c4nc(NC(=O)Cc5ccc6c(c5)OCO6)sc4C)ccc32)c1	inactive	–
FC(F)(F)c1ccccc1-c1nc(NCc2ccc(-c3ccc(Cl)cc3)cc2)c2ccccc2n1	inactive	–
Cc1cc2c(s1)c1cnn(Cc3ccc(Br)cc3F)c(=O)c1n2C	inactive	–
O=C(COc1ccccc1Br)NCCc1nc2ccccc2[nH]1	inactive	–

SMILES	Potency	activity change, negative = inhibition
Cc1ccccc1C(=O)N1CCc2cc(-c3nc(NC(=O)c4ccc5c(c4)OCO5)sc3C)ccc21	inactive	–
NC(=O)C1CCN(c2nnc(-c3ccc4c(c3)OCCCO4)s2)CC1	inactive	–
O=S(=O)(c1ccc2c(c1)OCCO2)N1CCN(S(=O)(=O)c2c(F)cccc2F)CC1	inactive	–
Cc1ccc(OCCn2c(CCNC(=O)Cc3ccc(F)cc3F)nc3ccccc32)cc1	inactive	–
COc1ccccc1NC(=O)C(OC(=O)CNC(=O)c1ccccc1)c1ccccc1 (stereo not given)	inactive	–
CC(C)(C)OC(=O)N1CCN(c2ccc(NCc3ncc(-c4ccc(C#N)cc4)s3)cc2)CC1	4.47 µM (active)	–
CN(C)c1cccc(-c2ncc(F)c(N3CCC(C(N)=O)CC3)n2)c1	inactive	–
COc1ccc(-c2nnc(NC(=O)Nc3ccc4ccccc4c3)s2)cc1OC	inactive	–
Cc1ccc(NS(=O)(=O)c2ccc3c(c2)CCC(C)(C)O3)cc1C	inactive	–
O=C(Nc1ccc2ccccc2c1)Nc1nnc(-c2ccncc2)s1	inactive	–
O=C(Cn1nc(-c2ccc(OC(F)(F)F)cc2)ccc1=O)NCCc1ccccc1	inactive	–
OCc1cn(Cc2ccc(O)c3ncccc23)cn1	inactive	–
C[C@@H]1CN(c2c(F)c(F)c3c(=O)c(C(=O)O)cn(C4CC4)c3c2F)C[C@H](C)N1	–	-0.742% [at 11.2 µM] (inactive)
Cc1cc(-c2cnc(N)c3c(-c4ccc5scnc5c4)csc23)n(C)n1	inactive	–
Cc1ccc(S(=O)(=O)Nc2cncc(C(=O)Nc3nc(-c4ccccc4)cs3)c2)cc1	inactive	–
Cc1ccc(NC(=O)CN2C(=O)N/C(=C\c3cccn3-c3cccc(C(=O)O)c3)C2=O)cc1	inactive	–
CCCCNc1nc(C)nc2c1nc(-c1ccccc1)n2CCN(C)C	inactive	–
O=C(c1c(F)cccc1F)N1CCN(S(=O)(=O)c2ccc3c(c2)OCCO3)CC1	inactive	–
COC(=O)C1CCN(C(=O)c2ccc3c(c2)ncn3-c2cccc(C)c2)CC1	inactive	–
Cc1noc(CN(C)c2ncnc3ccc(-c4ccc5c(c4)OCO5)cc23)n1	inactive	–

molecular target: Retinaldehyde dehydrogenase 3 (Homo sapiens) (UniProt P47895); assay: qHTS for Inhibitors of the Aldehyde Dehydrogenase Family (ALDH1A3) Primary screen (AID 2061315); details: ALDH inhibition qHTS; series mostly up to 56 µM

SMILES	Potency	activity change, negative = inhibition
Cc1cc(N2C(=O)c3ccccc3C2=O)no1	inactive	–
NC(=O)C1CCN(c2nc(-c3cccc(Br)c3)cs2)CC1	inactive	–
COc1ccc(C2c3c(ncn(CCN4CCOCC4)c3=N)Oc3ccc4ccccc4c32)cc1 (stereo not given)	inactive	–
Cc1ccnc(NC(=S)N2CC3CN(c4cccc(C(F)(F)F)c4)CC3C2)c1 (stereo not given)	inactive	–
O=S(=O)(c1ccc2c(c1)OCCO2)N1CCN(S(=O)(=O)c2ccccc2Cl)CC1	inactive	–
O=C(CNC(=O)c1ccccc1)OC(C(=O)Nc1ccc2c(c1)OCO2)c1ccccc1 (stereo not given)	inactive	–
Cc1ccc(OCCn2c(CCNC(=O)c3ccc[nH]3)nc3ccccc32)cc1	inactive	–
CCc1ccc(NC(=O)C(=O)NNC(=O)Cc2ccc(Cl)c(Cl)c2)cc1	inactive	–
Cn1c2cc(CO)sc2c2cnn(Cc3ccccc3F)c(=O)c21	inactive	–
O=C(Nc1ccc2ccccc2c1)Nc1nnc(-c2ccccc2)s1	inactive	–
COc1ccc(-c2nnc3n2N=C(c2c(OC)cccc2OC)CS3)cc1OC	inactive	–
NC(=O)C1CCN(c2nc(-c3ccc4c(c3)OCCCO4)cs2)CC1	inactive	–
Cc1ccc(OCCn2c(CCNC(=O)C3CCN(C(=O)OC(C)(C)C)CC3)nc3ccccc32)cc1	inactive	–
COc1ccc(C(=O)Nc2nc(-c3ccccc3)cs2)cc1NS(=O)(=O)c1ccc(C)cc1	inactive	–
c1nc(NCCc2cnc[nH]2)c2cc(-c3ccc4c(c3)OCO4)ccc2n1	inactive	–
CC(C)CC(=O)c1c(O)cc2c(c1O)C(CC(C)C)C1=C(O2)C(C)(C)C(=O)C(C)(C)C1=O (stereo not given)	inactive	–
Cc1cccc(C(=O)N2CCc3cc(-c4nc(NC(=O)Cc5ccc6c(c5)OCO6)sc4C)ccc32)c1	inactive	–
FC(F)(F)c1ccccc1-c1nc(NCc2ccc(-c3ccc(Cl)cc3)cc2)c2ccccc2n1	inactive	–
Cc1cc2c(s1)c1cnn(Cc3ccc(Br)cc3F)c(=O)c1n2C	inactive	–
O=C(COc1ccccc1Br)NCCc1nc2ccccc2[nH]1	inactive	–

SMILES	Potency	activity change, negative = inhibition
Cc1ccccc1C(=O)N1CCc2cc(-c3nc(NC(=O)c4ccc5c(c4)OCO5)sc3C)ccc21	inactive	–
NC(=O)C1CCN(c2nnc(-c3ccc4c(c3)OCCCO4)s2)CC1	inactive	–
O=S(=O)(c1ccc2c(c1)OCCO2)N1CCN(S(=O)(=O)c2c(F)cccc2F)CC1	inactive	–
Cc1ccc(OCCn2c(CCNC(=O)Cc3ccc(F)cc3F)nc3ccccc32)cc1	inactive	–
COc1ccccc1NC(=O)C(OC(=O)CNC(=O)c1ccccc1)c1ccccc1 (stereo not given)	inactive	–
CC(C)(C)OC(=O)N1CCN(c2ccc(NCc3ncc(-c4ccc(C#N)cc4)s3)cc2)CC1	inactive	–
CN(C)c1cccc(-c2ncc(F)c(N3CCC(C(N)=O)CC3)n2)c1	inactive	–
COc1ccc(-c2nnc(NC(=O)Nc3ccc4ccccc4c3)s2)cc1OC	inactive	–
Cc1ccc(NS(=O)(=O)c2ccc3c(c2)CCC(C)(C)O3)cc1C	inactive	–
O=C(Nc1ccc2ccccc2c1)Nc1nnc(-c2ccncc2)s1	inactive	–
O=C(Cn1nc(-c2ccc(OC(F)(F)F)cc2)ccc1=O)NCCc1ccccc1	inactive	–
OCc1cn(Cc2ccc(O)c3ncccc23)cn1	inactive	–
C[C@@H]1CN(c2c(F)c(F)c3c(=O)c(C(=O)O)cn(C4CC4)c3c2F)C[C@H](C)N1	–	1.69% [at 11.2 µM] (inactive)
Cc1cc(-c2cnc(N)c3c(-c4ccc5scnc5c4)csc23)n(C)n1	inactive	–
Cc1ccc(S(=O)(=O)Nc2cncc(C(=O)Nc3nc(-c4ccccc4)cs3)c2)cc1	inactive	–
Cc1ccc(NC(=O)CN2C(=O)N/C(=C\c3cccn3-c3cccc(C(=O)O)c3)C2=O)cc1	inactive	–
CCCCNc1nc(C)nc2c1nc(-c1ccccc1)n2CCN(C)C	inactive	–
O=C(c1c(F)cccc1F)N1CCN(S(=O)(=O)c2ccc3c(c2)OCCO3)CC1	inactive	–
COC(=O)C1CCN(C(=O)c2ccc3c(c2)ncn3-c2cccc(C)c2)CC1	inactive	–
Cc1noc(CN(C)c2ncnc3ccc(-c4ccc5c(c4)OCO5)cc23)n1	inactive	–
